Several values for one entry are separate records, joined by “and”; a condition that tells them apart may be missing. Equal values may be shown once. In all, about 5,700 compounds went through this assay and about 85 (1%) were called active. No stated cut-off is given here; in the data, active means p53-positive nuclei above about 36% (passing the limit was not always enough); inactive means the rest. The full list was thinned out, with actives kept by preference. Some structures have more than one record in an assay (separate samples or runs), and their calls can disagree.

A short description of assay [1]: p53 stabilisation in HPV-positive human cells, imaging, p53-positive nuclei imaging, 24 h, 48 h (AID 1508601). Particulars: 24/48 h.
Assay [2] concerns the target Cellular tumor antigen p53 (Homo sapiens) (UniProt P04637). Described as above. Particulars: 24/48 h, stronger effect = higher value.
Where [3] appears, read: measured here: cell number at 24 h, Library stock concentration: 10 mM.
Where [4] appears, read: measured here: cell number at 48 h, Library stock concentration: 10 mM.
[5] abbreviates: Library stock concentration: 10 mM.
The mark [6] stands for this setting: measured here: p53 positive nuclei at 24 h, Library stock concentration: 10 mM.
The mark [7] stands for this setting: measured here: cell number at 24 h, Library stock concentration: 80 uM.
The mark [8] stands for this setting: measured here: cell number at 24 h, Library stock concentration: 400 uM.
Setting [9] is: measured here: cell number at 24 h, Library stock concentration: 2 mM.
The mark [10] stands for this setting: measured here: cell number at 48 h, Library stock concentration: 80 uM.
The mark [11] stands for this setting: measured here: cell number at 48 h, Library stock concentration: 400 uM.
Where [12] appears, read: measured here: cell number at 48 h, Library stock concentration: 2 mM.
Setting [13] is: Library stock concentration: 80 uM.
Setting [14] is: Library stock concentration: 400 uM.
The mark [15] stands for this setting: Library stock concentration: 2 mM.
The mark [16] stands for this setting: measured here: p53 positive nuclei at 24 h, Library stock concentration: 80 uM.
The mark [17] stands for this setting: measured here: p53 positive nuclei at 24 h, Library stock concentration: 400 uM.
[18] abbreviates: measured here: p53 positive nuclei at 24 h, Library stock concentration: 2 mM.
Setting [19] is: measured here: cell number at 24 h, concentration not given here.
Setting [20] is: measured here: cell number at 48 h, concentration not given here.
Setting [21] is: measured here: p53 positive nuclei at 24 h, concentration not given here.

Cellular tumor antigen p53 (Homo sapiens), sequence (P04637 whole entry, looked up): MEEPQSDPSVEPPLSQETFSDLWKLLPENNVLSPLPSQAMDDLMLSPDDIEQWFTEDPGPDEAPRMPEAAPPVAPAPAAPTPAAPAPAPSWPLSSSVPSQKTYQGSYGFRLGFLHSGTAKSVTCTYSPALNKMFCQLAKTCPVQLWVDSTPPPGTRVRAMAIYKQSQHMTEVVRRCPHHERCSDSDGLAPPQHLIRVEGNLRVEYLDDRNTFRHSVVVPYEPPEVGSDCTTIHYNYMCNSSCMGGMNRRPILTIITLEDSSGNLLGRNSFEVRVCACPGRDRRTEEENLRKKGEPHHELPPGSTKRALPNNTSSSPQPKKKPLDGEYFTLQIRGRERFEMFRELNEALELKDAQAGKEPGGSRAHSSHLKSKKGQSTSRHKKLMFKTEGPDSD

`CNC(=O)c1ccc(Nc2ncc(C(F)(F)F)c(NCc3nccnc3N(C)S(C)(=O)=O)n2)cc1`: the nuclei count, normalised in assay [1] (measured here: cell number at 24 h, Library stock concentration: 46 uM) was 91.8%; in assay [1] (measured here: cell number at 24 h, Library stock concentration: 278 uM), 82%; in assay [1] (measured here: cell number at 24 h, Library stock concentration: 1.67 mM), 95.8%; in assay [1] (setting [3]), 47.5%; in assay [1] (measured here: cell number at 48 h, Library stock concentration: 46 uM), 91.6%; in assay [1] (measured here: cell number at 48 h, Library stock concentration: 278 uM) it was 86.7%. The nuclei count, normalised in assay [1] (measured here: cell number at 48 h, Library stock concentration: 1.67 mM) came to 108%; in assay [1] (setting [4]), 33.5%. Further, the p53-positive nuclei, normalised in assay [2] (Library stock concentration: 46 uM) is -0.225% (inactive); in assay [2] (Library stock concentration: 278 uM), -0.256% (inactive); in assay [2] (Library stock concentration: 1.67 mM) it was 0.138% (inactive); in assay [2] (setting [5]) it was 14.9% (inactive); in assay [2] (measured here: p53 positive nuclei at 24 h, Library stock concentration: 46 uM) it was -0.00777%; in assay [2] (measured here: p53 positive nuclei at 24 h, Library stock concentration: 278 uM) it was -0.0569%. Besides, the p53-positive nuclei, normalised in assay [2] (measured here: p53 positive nuclei at 24 h, Library stock concentration: 1.67 mM) turned out to be 0.153%; in assay [2] (setting [6]), 8.89%.
Take `CS(=O)(=O)c1cccc(CNc2nc(Nc3ccc4c(c3)CCC(=O)N4)ncc2C(F)(F)F)c1`: the nuclei count, normalised in assay [1] (setting [7]) was determined as 112%; in assay [1] (setting [8]), 104%; in assay [1] (setting [9]), 111%; in assay [1] (measured here: cell number at 24 h, Library stock concentration: 3.33 mM) it was 70.4%; in assay [1] (setting [3]), 48.4%; in assay [1] (setting [10]) it was 115%. In addition, the nuclei count, normalised in assay [1] (setting [11]) came to 109%; in assay [1] (setting [12]), 115%; in assay [1] (measured here: cell number at 48 h, Library stock concentration: 3.33 mM) it was 76.2%; in assay [1] (setting [4]) it was 28.9%. Besides, the p53-positive nuclei, normalised in assay [2] (setting [13]) is 0.032% (inactive); in assay [2] (setting [14]), -0.135% (inactive); in assay [2] (setting [15]), 0.159% (inactive); in assay [2] (Library stock concentration: 3.33 mM) it was -0.301% (inactive); in assay [2] (setting [5]), 1.33% (inactive); in assay [2] (setting [16]), -0.0118%. Moreover, the p53-positive nuclei, normalised was -0.00681% in assay [2] (setting [17]); 0.177% in assay [2] (setting [18]); -0.516% in assay [2] (measured here: p53 positive nuclei at 24 h, Library stock concentration: 3.33 mM); 0.847% in assay [2] (setting [6]).
As for `CN(c1ccccc1CNc1nc(Nc2ccc3c(c2)CC(=O)N3)ncc1C(F)(F)F)S(C)(=O)=O`, the nuclei count, normalised in assay [1] (setting [7]) was 112% and 102%; in assay [1] (setting [8]), 112% and 102%; in assay [1] (setting [9]), 83.1% and 86.6%; in assay [1] (setting [3]), 33.4% and 36.5%; in assay [1] (setting [10]) it was 116% and 109%; in assay [1] (setting [11]), 120% and 115%. The nuclei count, normalised was 81.2% and 88.6% in assay [1] (setting [12]); 22.6% and 25.6% in assay [1] (setting [4]). For the same compound, the p53-positive nuclei, normalised is -0.0383% (inactive) and 0.0654% (inactive) in assay [2] (setting [13]); 0.0612% (inactive) and 0.141% (inactive) in assay [2] (setting [14]); 1.2% (inactive) and 0.96% (inactive) in assay [2] (setting [15]); 55.4% (inactive) and 54.9% (active) in assay [2] (setting [5]); -0.06% and 0.248% in assay [2] (setting [16]); 0.0578% and 0.322% in assay [2] (setting [17]). For the same compound, the p53-positive nuclei, normalised in assay [2] (setting [18]) was 0.201% and 0.404%; in assay [2] (setting [6]), 43.5% and 27.2%.
Turning to `CCCCC/C=C/C=C1/C=CC(=O)[C@@H]1C/C=C\CCCC(=O)O`, the nuclei count, normalised in assay [1] (setting [19]) was found to be 106%; in assay [1] (setting [20]), 102%. Moreover, the p53-positive nuclei, normalised in assay [2] (concentration not given here) was 0.0559% (inactive); in assay [2] (setting [21]), 0.0826%.
Consider `O=C(O)CCC/C=C\C[C@@H]1[C@@H](/C=C/[C@@H](O)COc2ccccc2)[C@H](O)C[C@@H]1O`, for which the nuclei count, normalised in assay [1] (setting [19]) was determined as 96%; in assay [1] (setting [20]), 102%. Moreover, the p53-positive nuclei, normalised in assay [2] (concentration not given here) was -0.0602% (inactive); in assay [2] (setting [21]), -0.00687%.
Turning to `COC(=O)C#Cc1ccc([N+](=O)[O-])cc1`, the nuclei count, normalised in assay [1] (measured here: cell number at 24 h, Library stock concentration: 500 nM) came to 110%; in assay [1] (measured here: cell number at 24 h, Library stock concentration: 1.5 uM) it was 114%; in assay [1] (measured here: cell number at 24 h, Library stock concentration: 4.6 uM), 106%; in assay [1] (measured here: cell number at 24 h, Library stock concentration: 13.7 uM) it was 116%; in assay [1] (measured here: cell number at 24 h, Library stock concentration: 41 uM) it was 110%; in assay [1] (measured here: cell number at 24 h, Library stock concentration: 123 uM), 103%. Further, the nuclei count, normalised came to 118% in assay [1] (measured here: cell number at 24 h, Library stock concentration: 370 uM); 107% in assay [1] (measured here: cell number at 24 h, Library stock concentration: 1.111 mM); 74.6% in assay [1] (measured here: cell number at 24 h, Library stock concentration: 3.333 mM); 49.2% in assay [1] (setting [3]); 111% in assay [1] (measured here: cell number at 48 h, Library stock concentration: 500 nM); 112% in assay [1] (measured here: cell number at 48 h, Library stock concentration: 1.5 uM). For the same compound, the nuclei count, normalised amounted to 112% in assay [1] (measured here: cell number at 48 h, Library stock concentration: 4.6 uM); 112% in assay [1] (measured here: cell number at 48 h, Library stock concentration: 13.7 uM); 114% in assay [1] (measured here: cell number at 48 h, Library stock concentration: 41 uM); 106% in assay [1] (measured here: cell number at 48 h, Library stock concentration: 123 uM); 117% in assay [1] (measured here: cell number at 48 h, Library stock concentration: 370 uM); 108% in assay [1] (measured here: cell number at 48 h, Library stock concentration: 1.111 mM). Also, the nuclei count, normalised came to 69.9% in assay [1] (measured here: cell number at 48 h, Library stock concentration: 3.333 mM) and 32.5% in assay [1] (setting [4]). Besides, the p53-positive nuclei, normalised was -0.248% (inactive) in assay [2] (Library stock concentration: 500 nM); 0.113% (inactive) in assay [2] (Library stock concentration: 1.5 uM); -0.0386% (inactive) in assay [2] (Library stock concentration: 4.6 uM); 0.351% (inactive) in assay [2] (Library stock concentration: 13.7 uM); -0.0492% (inactive) in assay [2] (Library stock concentration: 41 uM); 0.00469% (inactive) in assay [2] (Library stock concentration: 123 uM). Further, the p53-positive nuclei, normalised in assay [2] (Library stock concentration: 370 uM) was 0.132% (inactive); in assay [2] (Library stock concentration: 1.111 mM) it was -0.122% (inactive); in assay [2] (Library stock concentration: 3.333 mM), 0.307% (inactive); in assay [2] (setting [5]), 69.2% (active); in assay [2] (measured here: p53 positive nuclei at 24 h, Library stock concentration: 500 nM), -0.0875%; in assay [2] (measured here: p53 positive nuclei at 24 h, Library stock concentration: 1.5 uM), -0.0262%. The p53-positive nuclei, normalised in assay [2] (measured here: p53 positive nuclei at 24 h, Library stock concentration: 4.6 uM) is -0.0872%; in assay [2] (measured here: p53 positive nuclei at 24 h, Library stock concentration: 13.7 uM), 0.099%; in assay [2] (measured here: p53 positive nuclei at 24 h, Library stock concentration: 41 uM), 0.0546%; in assay [2] (measured here: p53 positive nuclei at 24 h, Library stock concentration: 123 uM), -0.148%; in assay [2] (measured here: p53 positive nuclei at 24 h, Library stock concentration: 370 uM), -0.0792%; in assay [2] (measured here: p53 positive nuclei at 24 h, Library stock concentration: 1.111 mM), -0.148%. Moreover, the p53-positive nuclei, normalised in assay [2] (measured here: p53 positive nuclei at 24 h, Library stock concentration: 3.333 mM) worked out at 0.591%; in assay [2] (setting [6]), 73.8%.
`CC(=O)Nc1ccc(S(=O)(=O)Nc2ccc([N+](=O)[O-])cc2)cc1`: the nuclei count, normalised stood at 87.2% in assay [1] (setting [19]) and 92.6% in assay [1] (setting [20]). Also, the p53-positive nuclei, normalised in assay [2] (concentration not given here) was -0.0672% (inactive); in assay [2] (setting [21]) it was 0.0938%.
Consider `O=C(N[C@@H](CO)[C@H](O)c1ccc([N+](=O)[O-])cc1)C(Cl)Cl`, for which the nuclei count, normalised was determined as 109% in assay [1] (setting [19]) and 107% in assay [1] (setting [20]). In addition, the p53-positive nuclei, normalised in assay [2] (concentration not given here) was -0.175% (inactive); in assay [2] (setting [21]) it was -0.247%.

The record behind these values is PubChem BioAssay AID1508601 (ICCB-Longwood Screening Facility, Harvard Medical School, 2020).
